Data taken from PubChem BioAssay (NCI).
This is part of a sample that, as a whole, favours compounds with a hit. Of some 83,000 tested, about 20% had one in any assay.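 Method: cells in 96-well plates; compound added at one concentration; 48 h incubation; percent growth measured; values under 10 scored active.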 Unmarked numbers belong to inactive results. Activity calls are given as the source filed them.

The compounds below were run on MDA-MB-468 breast (assay: NCI-60 one-dose screen, 48 h (100 = growth as untreated, 0 = no growth, -100 = all killed)). Details: 10 µM unless noted.
O=C(CN1CCOCC1)Nc1ccc2ncnc(Nc3ccc(Oc4cccc(C(F)(F)F)c4)c(Cl)c3)c2c1 was tested, and the growth was -7.54% (active).
CC1(/C=C/c2ccc(-c3ccccc3)cc2)CCn2cnc3ncnc(c32)N1O (configuration not stated) was tested, and the growth was -5.41% (active).
CC1(C)CC(=O)C=C(N)C1 was tested, and the growth was 90.5%.
In the case of CS(=O)(=O)c1ccc(-c2nn(-c3ccccc3)cc2/C=C/C(=O)c2ccc(Br)cc2)cc1, the growth is reported as 91.4%.
In the case of CCN(CC)CCOCC[C@H]1CC[C@H]2[C@@H]3[C@H](C)Cc4cc(OS(N)(=O)=O)ccc4[C@H]3CC[C@]12C, the growth is reported as -87.2% (active).
CN1CCN(CCCOc2ccc3nc(Nc4ccc(Cl)c(C(F)(F)F)c4)ccc3c2)CC1 showed a growth of 69.5%.
With Oc1c(I)cc(I)cc1CNCCCN(Cc1ccccn1)Cc1ccccn1 the growth was -55.7% (active).
O=C(C[n+]1cccc(Br)c1)c1ccc2c(c1)CCCC2 showed a growth of 94%.
COc1cccc(/C=C2\Oc3cc(OCCCN4CCCC4)ccc3C2=O)c1OC was tested, and the growth was 93.2%.
In the case of CC(=O)Cc1nsc(NC(=O)c2cc(-c3cc(Cl)cc(Cl)c3)oc2C)n1, the growth is reported as 97.6%.
With O=S(=O)(Nc1ccc(OC(F)F)cc1)c1ccc(-c2cnc(C3CC3)o2)cc1 the growth was -9.07% (active).
For CCCCn1c(-c2ccc(O)cc2)cn2c3c(=O)[nH]c(=O)n(C)c3nc12, the growth was 43.4%.
For O=C(O)Cc1cccc2ccccc12, the growth was 121%.
With O=C(/C=C/C(=O)c1ccccc1)c1ccccc1 the growth was 107%.
For COc1ccc2c(c1)NC(=O)CN2c1nc(C)nc2ccccc12, the growth was 9.26% (active).
COC(=O)c1c(C)nc(C)c2c1C(=O)C(Br)=C(NCCCCO)C2=O was tested, and the growth was 29.5%.
Compound COc1cc(C2=NN(C=O)C(c3cccc(Nc4ccnc5cc(C(F)(F)F)ccc45)c3)C2)cc(OC)c1OC (configuration not stated) has a growth of 42.8%.
COc1cc(N)c2ncccc2c1Cl gave a growth of 103%.
Compound CCN1CCN(Cc2ccc(C(=O)Nc3nc4ccc(Oc5ccnc(C(=O)NC)c5)cc4s3)cc2C(F)(F)F)CC1 has a growth of 36.1%.
C1=Cc2ccccc2N(c2nnc(-c3ccccc3)o2)c2ccccc21 gave a growth of 98.7%.
For O=C(CCCCCCNC(=O)C(O)(O)C(F)(F)F)Nc1ncc(-c2ccccc2)s1, the growth was -25% (active).
O=C(CCCN1CCC(O)(c2ccc(Br)cc2)CC1)c1ccc(F)cc1 was tested, and the growth was 49.2%.
O=C(Nc1cccc(Cl)c1)Nc1ncc(CCNc2ncnc3ccsc23)s1 was tested, and the growth was 6.87% (active).
In the case of Cn1cc(-c2nnc(-c3cn(C)c4ncccc34)s2)c2ccccc21, the growth is reported as 12.6%.
In the case of C=C1CC[C@@H]2C(C)(C)[C@H](O)CC[C@@]2(C)[C@@H]1COc1ccc2ccc(=O)oc2c1, the growth is reported as 44.1%.
CN1C(=O)N2CN3CCCN(C3)CN3C(=S)NC1C23 (configuration not stated) gave a growth of 102%.
For COc1cc(C2C3=C(COC3=O)N(CCO)c3cc4c(cc32)CCC4)cc(OC)c1O (configuration not stated), the growth was -21.7% (active).
CNC(=O)c1cc(Oc2ccc3c(c2)sc2nc(-c4ccc(N)cc4)cn23)ccn1 showed a growth of 40.6%.
CC(C)(C)c1nn(-c2ccccc2)c2c1CC1(CN2Cc2ccc(Cl)cc2)C(=O)c2ccccc2C1=O was tested, and the growth was 88.1%.
Compound CN1C(=C2C(=O)OC(C)(C)OC2=O)CCC1C(=O)NCc1ccc(Cl)cc1Cl (configuration not stated) has a growth of 75%.
With N#Cc1ncc(-c2ccc(C(F)(F)F)cc2)c(NC2CCCCCC2)n1 the growth was -8.28% (active).
In the case of Cn1cc(-c2ccc3ncc(-c4ccc(CC(=O)Nc5cc(C(C)(C)C)nn5C)cc4)cc3c2)cn1, the growth is reported as -2.1% [30 µM] (active).
In the case of CN(C)c1ccc(N=Nc2ccc(Br)cn2)c(O)c1, the growth is reported as -6.7% (active).
For C=C(C)[C@@H]1CC[C@]2(C(=O)OCCCC[P+](c3ccccc3)(c3ccccc3)c3ccccc3)CC[C@]3(C)[C@H](CC[C@@H]4[C@@]5(C)CC[C@H](OC(=O)C(Cl)Cl)C(C)(C)[C@@H]5CC[C@]43C)[C@@H]12, the growth was -61.7% (active).
For c1ccc([P+](c2ccccc2)(c2ccccc2)c2ccc3c4ccc([P+](c5ccccc5)(c5ccccc5)c5ccccc5)c5cccc(c6cccc2c63)c54)cc1, the growth was -10.9% (active).
In the case of O=C(CCCCCCNC(=O)C(O)(O)C(F)(F)F)Nc1ccc(-c2ccccc2)cc1, the growth is reported as -10.5% (active).
COc1ccc(C(=O)/C=C/c2cc3ccccc3n3nnnc23)cc1 gave a growth of 96.8%.
